# CBX7 AlphaScr – inhibitors of human CBX7 binding to H3K27me3 peptide; O95931; AlphaScreen His6-CBX7 / biotin-H3K27me3 peptide binding; stronger effect = lower value; normalised signal (fraction of DMSO) (concentration not given with the values); actives 1.1% (n = 66,000); in the data active = normalised signal below about 0.5
# Target sequence (O95931 whole entry, looked up): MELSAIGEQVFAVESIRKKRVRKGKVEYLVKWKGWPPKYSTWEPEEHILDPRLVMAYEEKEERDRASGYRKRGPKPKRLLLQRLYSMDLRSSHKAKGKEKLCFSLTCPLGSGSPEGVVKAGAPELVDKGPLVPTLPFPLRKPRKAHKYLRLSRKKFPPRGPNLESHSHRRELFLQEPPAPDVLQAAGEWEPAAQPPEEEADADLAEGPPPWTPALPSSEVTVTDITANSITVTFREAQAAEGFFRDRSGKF
# Active calls of the source: *. The entries come from a sample that favours hits as a whole.
SMILES,CBX7 AlphaScr
c1ccc(Cn2c(NCc3ccc4c(c3)OCO4)nc3ccccc32)cc1,0.94
CCC1CCCCN1CCCNC(=O)c1cc(-c2ccncc2)nc2ccccc12 (stereo not given),1.1
CCOC(=O)N1CCC(Nc2c(N(Cc3ccccc3)C(C)C)c(=O)c2=O)CC1,0.94
O=C(CN1C(=O)COc2ccc(Cl)cc21)NCc1ccc(F)cc1,0.42*
Cc1ccc2c(c1)c(=O)c(C(=O)c1ccccc1)cn2Cc1ccccc1,0.62
Cc1cccc(CSc2nc3ccncc3n2Cc2ccc(Cl)cc2)c1,0.99
Cc1n[nH]c(C)c1CCCCOc1ccc(C(C)(C)C)cc1,0.82
CCOC(=O)c1cnc2c(C)cccc2c1Nc1ccc(C(=O)O)cc1,0.97
Cc1ccc(Cn2cc(C(=O)c3ccccc3)c(=O)c3cc(C)ccc32)cc1,0.44*
CC(=O)Nc1ccc(Nc2nc(-c3sc(NC(=O)c4ccccc4)nc3C)cs2)cc1,1
COc1ccc(-n2nc(C(=O)Nc3cccc(Cl)c3)c3ccccc3c2=O)cc1,1.1
COc1ccccc1-n1c2c(cc(C(=O)N3CCC(C)CC3)c1=O)C(=O)CC(C)(C)C2,1
CCOc1ccc(CNc2ccc3c(c2)ncn3CC)cc1,0.86
CCC1Sc2ccccc2N(CC(=O)NCCc2ccc(C)cc2)C1=O (stereo not given),1
COCc1cc(=O)[nH]c(Nc2nc(C)c3ccccc3n2)n1,1
O=C(c1ccc2c(c1)C(=O)N(c1ccccn1)C2=O)N1CCc2ccccc2C1,0.97
COc1cc(Nc2nc(SCC(=O)Nc3cc(C)[nH]n3)nc3ccccc23)cc(OC)c1,1
Cc1ccc2c(c1)N(CCCC(=O)NCc1ccccn1)C(=O)CO2,1.3
Cc1cccc(CCNC(=O)CC2Sc3ccccc3NC2=O)c1 (stereo not given),0.98
COc1ccc(CN(C)CCc2ccccn2)cc1OCc1ccccc1,0.72
CC1(C)CC(=O)C2=C(C1)NC(=O)CC2c1ccc(OCc2ccccc2)cc1 (stereo not given),1.1
COc1cccc(C(=O)Nc2nc(-c3ccc(Cl)c(Cl)c3)cs2)c1,0.98
Cc1onc(-c2c(Cl)cccc2Cl)c1C(=O)N(Cc1ccccc1)Cc1ccccc1,0.68
COc1cccc(CNC(=O)C2(S(=O)(=O)c3ccc(Cl)cc3)CC2)c1,1
COc1cc(S(=O)(=O)NCCc2c(C)[nH]c3ccc(F)cc23)c(C)cc1C,0.91
SMILES,CBX7 AlphaScr
O=C(c1ccc2c(c1)OCO2)c1cn(Cc2ccc(Cl)cc2)c2cc3c(cc2c1=O)OCO3,0.8
CCOc1ccccc1NC(=O)CSc1nccn1-c1cccc(Cl)c1,0.29*
O=C(Cn1cnc2c(nnn2Cc2ccc(F)cc2)c1=O)N1CCCC1,0.84
O=C1CC(NCCc2ccccn2)C(=O)N1c1ccc(Cl)cc1 (stereo not given),0.17*
O=C(O)c1c[nH]c2ccc(S(=O)(=O)NCc3ccccn3)cc2c1=O,0.021*
Cn1c(CNc2ccccc2O)nc2ccccc21,0.46*
O=C(NCCC1=CCCCC1)C1CCN(C(=O)c2cc3sccc3n2Cc2ccc(F)cc2)CC1,0.99
COc1ccccc1-c1c(C)nn2c(NCc3cccnc3)cc(C)nc12,1.1
O=c1cc(-c2ccccc2)n2nc(-c3ccccc3)cc2[nH]1,1.1
CCN1CCCC1CNC(=O)c1cc(Nc2ccc(OC)cc2OC)nc2ccccc12 (stereo not given),0.7
O=C(CSc1nnc(Cc2cc(=O)[nH]c(=O)[nH]2)n1-c1ccccc1)Nc1ccccc1F,1
N#Cc1nc(COc2ccccc2)oc1NCc1ccc(F)cc1,0.88
COc1ccc(OC)c(Nc2nc(-c3sc(C)nc3C)cs2)c1,0.84
CCN(CC)C(=O)c1ccc2c(c1)N(Cc1ccc(Cl)cc1)C(=O)c1ccccc1S2=O (stereo not given),0.97
CCOc1ccc(-n2ccnc2SCC(=O)Nc2cc(Cl)ccc2OC)cc1,1.1
CCOc1ccc(C(=O)Nc2cc(-c3nn4c(C)nnc4s3)ccc2C)cc1,1
COc1ccc(C(=O)Nc2nnc(-c3ccccc3)s2)cc1S(=O)(=O)N1CCOCC1,1
COc1ccc(-c2nc(-c3ccccc3)c(-c3cccs3)[nH]2)cc1OC,0.51
O=C(Nc1ccc(Cl)c(Cl)c1)Nc1cccc2cccnc12,0.98
CCCn1cnc2cc(NCc3cccc(OC)c3O)ccc21,0.91
COc1cc(C(=O)NCc2nnc(SCC(=O)Nc3ccc(Cl)cc3)o2)cc(OC)c1OC,0.95
O=C(CSc1nnc(-c2cccnc2)o1)c1ccccc1,1
Brc1ccc(Nc2nc(-c3ccc(I)cc3)cs2)cc1,0.71
COc1ccc(Nc2nc(-c3cccs3)cs2)cc1,0.75
O=C(CCN1C(=O)COc2ccccc21)NCc1ccccn1,0.16*
SMILES,CBX7 AlphaScr
CCc1nnc(NC(=O)c2ccc(S(=O)(=O)N3CCC(C)CC3)cc2)o1,0.62
N#Cc1nc(COc2ccccc2F)oc1N1CCCC1,0.88
COc1cccc(CNC(=O)CCc2cn(Cc3ccccc3)c3ccccc23)c1,0.99
CCn1c2c(c3cc(C4CCCCC4)ccc31)CCCC2O (stereo not given),0.47*
CCc1nnc(NC(=O)c2ccc(S(=O)(=O)N(CC)c3ccccc3)cc2)o1,0.073*
CCOC(=O)c1cnc2c(C)cc(Cl)cc2c1Nc1ccc(N2CCOCC2)cc1,0.26*
COc1cc(OC)cc(-c2nc(-c3ccccc3)c(-c3ccc(F)cc3)[nH]2)c1,0.88
COc1ccc(-c2cn(-c3ccc(F)cc3)c(SCC(=O)Nc3cccc(F)c3)n2)cc1OC,0.39*
Cc1oc(-c2ccccc2Cl)nc1CS(=O)(=O)CC(=O)NC1CCCC(C)C1C (stereo not given),1
Cc1cccc(NC(=O)CSc2nnc(CNC(=O)COc3ccc(Cl)cc3)o2)c1,1
Cc1cccc(OCC(O)Cn2cnc3cc(C)c(C)cc32)c1 (stereo not given),0.045*
COc1cccc(Nc2nc(-c3ccc(-c4ccccc4)cc3)cs2)c1,0.63
COc1ccc(OC)c(S(=O)(=O)NCCc2c(C)[nH]c3ccc(OC)cc23)c1,0.56
CCc1nnc(NC(=O)c2ccc(S(=O)(=O)N3CCCCC3)cc2)o1,0.1*
CC(NC(=O)C1CC(c2ccc(F)cc2)=NO1)c1ccccc1 (stereo not given),1
CCOC(=O)N1CCN(C(=O)C2CCN(C(=O)c3cc4sccc4n3CC)CC2)CC1,0.92
O=C(c1ccccc1)N1CCn2c3c(c4cc(C5CCCCC5)ccc42)CCCC31 (stereo not given),0.69
Cc1cccc(-c2noc(COc3ccccc3)n2)c1,1.3
COc1ccc(S(=O)(=O)N2CC=C(C(=O)Nc3nccs3)CC2)cc1,1.1
Cc1ccc(C)c(N2CCN(C(=O)CC3Sc4ccccc4NC3=O)CC2)c1 (stereo not given),0.5*
COc1ccc(N2CCN(c3oc(COc4cccc(C)c4)nc3C#N)CC2)cc1,0.49*
COCCN(CCOC)S(=O)(=O)c1ccc(C(=O)Nc2nnc(-c3ccc(F)cc3)o2)cc1,0.025*
Cc1ccccc1CN1CCN(CC(=O)NCc2cccnc2)C1=O,1
COc1ccc(-c2n[nH]c(C)c2-c2ccc(F)cc2)c(O)c1,0.74
O=c1cc(-c2ccccc2)nc(Nc2nc3ccccc3o2)[nH]1,1.5
SMILES,CBX7 AlphaScr
O=S(=O)(Nc1nc2ccccc2nc1N1CCc2ccccc2C1)c1ccc(Br)cc1,0.4*
COc1ccc(-c2nc(-c3ccccc3)c(-c3cccs3)[nH]2)c(OC)c1,0.54
CC(=O)Nc1nonc1-c1nc2ccccc2n1Cc1ccccc1C,0.96
COc1cccc(C(=O)Nc2ccc3nc(N4CCN(c5ncccn5)CC4)cc(C)c3c2)c1,1
CCCCc1nc2ccccc2n1CCCOc1ccc(Cl)cc1,1.1
O=C1CN2C(=N1)N(Cc1ccccc1Cl)c1ccccc12,0.91
CSc1ccc(-c2nc(Nc3c(Cl)cccc3Cl)sc2-c2ccccc2)cc1,0.88
Cc1ccccc1Nc1c(-c2cccc(Cl)c2)nc2c(C)cccn12,1

# Screening results deposited in PubChem by Bradner/Qi Labs at DFCI.
